Results from PubChem BioAssay (EPA / NIEHS).
Where “and” joins values, the source holds several entries; their conditions need not be identical. Equal values may be shown once. Records with an inconclusive call do not appear. The source holds several records for some structures; these can differ, active in one and inactive in another. Calls of active or inactive are those of the source. How the source made its calls, unless noted: active means hit-call score of the fitted dose curve at least 0.9, where 1 is the maximum; inactive means score below 0.9.

Experiments:
[1] = CCTE_Harrill_HTTr_CellCount_MCF7: CCTE's Cell Proliferation Assessment for the High-Throughput Transcriptomics (HTTr) Platform, Harrill Lab (AID 2284012; active means hit-call score of the fitted dose curve at least 0.9, where 1 is the maximum;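 further: cells exposed to compound for six hours; intended direction is loss of nuclei count meaning fewer cells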)
Method in brief: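 Cell count served as viability reporter: loss of Hoechst-stained nuclei, counted by high content imaging, marks decreased growth or survival. Exposure was 6 h in MCF-7 cells across eight concentrations, with DMSO as baseline.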

[2] = target: Glucocorticoid receptor (Homo sapiens) (UniProt P04150); assay: ATG_GR_TRANS: Attagene TRANS-FACTORIAL HepG2 Assay for human Glucocorticoid Receptor (GR) (AID 2282978; active means hit-call score of the fitted dose curve at least 0.9, where 1 is the maximum;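 further: activators score as hits since higher reporter transcript over DMSO is fitted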); settings: HepG2 Attagene TRANS GR reporter, mRNA transcription
Method in brief: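 In this trans-factorial format, exogenous NR-GAL4 chimeric proteins in transfected HepG2 cells regulate GAL4-UAS reporter transcription. After 24 h treatment, reporter mRNA induction relative to DMSO is read by RT-PCR and capillary electrophoresis.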

[3] = ATG_M_06_TRANS: Attagene TRANS-FACTORIAL HepG2 Assay for M06 Transcription Factor (Internal Marker) (AID 2282983; active means hit-call score of the fitted dose curve at least 0.9, where 1 is the maximum;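 further: reporter transcript level by RT-PCR then capillary electrophoresis fluorescence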); settings: HepG2 Attagene TRANS M06 internal marker reporter
Method in brief: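 Read-out: fluorescent reporter cDNA fragments resolved by capillary electrophoresis after RT-PCR and HpaI cut. Source cells were HepG2 carrying transfected multi-reporter GAL4 constructs, dosed 24 h. Increase over DMSO control analysed.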

[4] = BSK_3C_TissueFactor: BioMAP Diversity Plus: 3C Assay for Tissue Factor Biomarker Activity (AID 2282997); settings: BioMAP 3C HUVEC, tissue factor biomarker readout; actives raise or lower the signal
Method in brief: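 HUVEC, 3C system, 24 h post-dose; Tissue Factor by ELISA; bidirectional fit vs DMSO baseline.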

[5] = read-out: Interleukin-1 alpha (IL1a), IL1A (gene 3552); assay: BSK_BE3C_IL1a: BioMAP Diversity Plus: BE3C Assay for Interleukin-1 alpha (IL1a) Biomarker Activity (AID 2283016); settings: primary human bronchial epithelial cells; actives raise or lower the signal
Method in brief: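 Signal from IL-1a ELISA, taken 24 h after chemical dosing of human bronchial epithelial cells, is compared with DMSO as baseline using bidirectional curve fitting.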

[6] = read-out: Monocyte Chemoattractant Protein-1 (MCP1), CCL2 (gene 6347); assay: BSK_3C_MCP1: BioMAP Diversity Plus: 3C Assay for Monocyte Chemoattractant Protein-1 (MCP1) Biomarker Activity (AID 2283017); settings: primary human endothelial cells (HUVEC); actives raise or lower the signal
Method in brief: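 HUVEC, 3C system; 24 h chemical exposure; MCP-1 by ELISA; bidirectional curve fit vs DMSO baseline.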

[7] = read-out: Interleukin-8 (IL8), CXCL8 (gene 3576); assay: BSK_3C_IL8: BioMAP Diversity Plus: 3C Assay for Interleukin-8 (IL8) Biomarker Activity (AID 2283020); settings: primary human endothelial cells (HUVEC); actives raise or lower the signal
Method in brief: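 Endothelial primary cells of human umbilical vein origin are dosed with chemical; after 24 h the IL-8 biomarker is measured by ELISA, and concentration–response is fitted in both directions versus DMSO.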

[8] = read-out: Monokine induced gamma interferon (MIG), CXCL9 (gene 4283); assay: BSK_3C_MIG: BioMAP Diversity Plus: 3C Assay for Monokine induced gamma interferon (MIG) Biomarker Activity (AID 2283021); settings: primary human endothelial cells (HUVEC); actives raise or lower the signal;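 on AC50: MIG protein level measured by immunoassay in the treated endothelial cultures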
Method in brief: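 Endothelial primary cells (human umbilical vein) are dosed with test chemical in the 3C system. MIG levels are measured by ELISA at 24 h and fitted in both directions relative to DMSO.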

[9] = BSK_3C_SRB: Viability Assessment in the BioMAP Diversity Plus: 3C Assay (AID 2283023); settings: primary human endothelial cells (HUVEC);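 further: fitted both ways against DMSO so a hit may be signal rise or drop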
Method in brief: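 HUVEC, 24 h post-dose; 10% TCA fix, 0.1% SRB stain, A560 nm. Bidirectional curve fit vs DMSO negative control.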

[10] = BSK_4H_SRB: Viability Assessment in the BioMAP Diversity Plus: 4H Assay (AID 2283027); settings: primary human endothelial cells (HUVEC);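 further: cells exposed to compound for 24 h before staining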;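 on AC50: curves fitted both ways versus DMSO so AC50 may be loss or gain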
Method in brief: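 Cytotoxicity readout: sulforhodamine B (0.1%) staining of total protein after 10% TCA fixation, measured at 560 nm in human umbilical vein endothelium at 24 h. DMSO set the baseline; fitting was bidirectional.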

[11] = read-out: Urokinase-type plasminogen activator receptor (uPAR), PLAUR (gene 5329); assay: BSK_4H_uPAR: BioMAP Diversity Plus: 4H Assay for Urokinase-type plasminogen activator receptor (uPAR) Biomarker Activity (AID 2283030); settings: primary human endothelial cells (HUVEC); actives raise or lower the signal
Method in brief: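 HUVEC, 24 h post-dose; uPAR by ELISA; bidirectional fit vs DMSO baseline.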

[12] = read-out: Human Leukocyte Antigen - DR isotype (HLADR), HLA-DRA (gene 3122); assay: BSK_BE3C_HLADR: BioMAP Diversity Plus: BE3C Assay for Human Leukocyte Antigen - DR isotype (HLADR) Biomarker Activity (AID 2283032); settings: primary human bronchial epithelial cells; actives raise or lower the signal
Method in brief: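 Chemicals are dosed onto BE3C bronchial epithelial cultures of human origin and left 24 h. HLA-DR is then measured by ELISA, and the endpoint is fitted in both directions using DMSO as the activity baseline.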

[13] = read-out: Tissue plasminogen activator (tPA), PLAT (gene 5327); assay: BSK_BE3C_tPA: BioMAP Diversity Plus: BE3C Assay for Tissue plasminogen activator (tPA) Biomarker Activity (AID 2283041); settings: primary human bronchial epithelial cells; actives raise or lower the signal
Method in brief: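 Gain- or loss-of-signal in tPA, measured by ELISA, derived by bidirectional fitting against DMSO. Cells: human primary bronchial epithelial; read at 24 h after chemical dosing.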

[14] = read-out: Human Leukocyte Antigen - DR isotype (HLADR), HLA-DRA (gene 3122); assay: BSK_CASM3C_HLADR: BioMAP Diversity Plus: CASM3C Assay for Human Leukocyte Antigen - DR isotype (HLADR) Biomarker Activity (AID 2283043); settings: primary human coronary artery smooth muscle cells; actives raise or lower the signal;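 further: cell-surface HLA-DR protein level quantified by ELISA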
[15] = read-out: Macrophage colony-stimulating factor (MCSF), CSF1 (gene 1435); assay: BSK_CASM3C_MCSF: BioMAP Diversity Plus: CASM3C Assay for Macrophage colony-stimulating factor (MCSF) Biomarker Activity (AID 2283044); settings: primary human coronary artery smooth muscle cells; actives raise or lower the signal;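 further: M-CSF protein amount quantified by ELISA after 24 h exposure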
[16] = BSK_CASM3C_SRB: Viability Assessment in the BioMAP Diversity Plus: CASM3C Assay (AID 2283050); settings: primary human coronary artery smooth muscle cells;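 further: total protein by SRB staining as cytotoxicity measure in parallel cultures; cells exposed to compound for 24 h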
[17] = read-out: Thrombomodulin, THBD (gene 7056); assay: BSK_CASM3C_Thrombomodulin: BioMAP Diversity Plus: CASM3C Assay for Thrombomodulin Biomarker Activity (AID 2283051); settings: primary human coronary artery smooth muscle cells; actives raise or lower the signal;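 further: thrombomodulin protein level measured by ELISA 24 h after dosing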
[18] = read-out: Vascular cell adhesion molecule 1 (VCAM1), VCAM1 (gene 7412); assay: BSK_CASM3C_VCAM1: BioMAP Diversity Plus: CASM3C Assay for Vascular cell adhesion molecule 1 (VCAM1) Biomarker Activity (AID 2283055); settings: primary human coronary artery smooth muscle cells; actives raise or lower the signal;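 further: VCAM-1 protein level quantified by ELISA on the cells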
[19] = read-out: TIMP metallopeptidase inhibitor 2 (TIMP2), TIMP2 (gene 7077); assay: BSK_KF3CT_TIMP2: BioMAP Diversity Plus: KF3CT Assay for TIMP metallopeptidase inhibitor 2 (TIMP2) Biomarker Activity (AID 2283071); settings: primary human keratinocytes with fibroblasts; actives raise or lower the signal
Method in brief: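 Chemicals were dosed onto human skin primary co-cultures of keratinocytes and foreskin fibroblasts, and TIMP-2 was measured by ELISA after 24 hours. Activity in either direction was fitted relative to DMSO.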

[20] = read-out: Interleukin-8 (IL8), CXCL8 (gene 3576); assay: BSK_LPS_IL8: BioMAP Diversity Plus: LPS Assay for Interleukin-8 (IL8) Biomarker Activity (AID 2283078); settings: primary human HUVEC with PBMC; actives raise or lower the signal
Method in brief: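 HUVEC + PBMC co-culture, LPS-activated; test chemicals dosed, IL-8 read by ELISA at 24 h. Bidirectional curve fit vs DMSO baseline (gain or loss of signal).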

Measured: AC50

Chain of Glucocorticoid receptor (Homo sapiens) (P04150 whole entry, looked up, the tested form may be a part): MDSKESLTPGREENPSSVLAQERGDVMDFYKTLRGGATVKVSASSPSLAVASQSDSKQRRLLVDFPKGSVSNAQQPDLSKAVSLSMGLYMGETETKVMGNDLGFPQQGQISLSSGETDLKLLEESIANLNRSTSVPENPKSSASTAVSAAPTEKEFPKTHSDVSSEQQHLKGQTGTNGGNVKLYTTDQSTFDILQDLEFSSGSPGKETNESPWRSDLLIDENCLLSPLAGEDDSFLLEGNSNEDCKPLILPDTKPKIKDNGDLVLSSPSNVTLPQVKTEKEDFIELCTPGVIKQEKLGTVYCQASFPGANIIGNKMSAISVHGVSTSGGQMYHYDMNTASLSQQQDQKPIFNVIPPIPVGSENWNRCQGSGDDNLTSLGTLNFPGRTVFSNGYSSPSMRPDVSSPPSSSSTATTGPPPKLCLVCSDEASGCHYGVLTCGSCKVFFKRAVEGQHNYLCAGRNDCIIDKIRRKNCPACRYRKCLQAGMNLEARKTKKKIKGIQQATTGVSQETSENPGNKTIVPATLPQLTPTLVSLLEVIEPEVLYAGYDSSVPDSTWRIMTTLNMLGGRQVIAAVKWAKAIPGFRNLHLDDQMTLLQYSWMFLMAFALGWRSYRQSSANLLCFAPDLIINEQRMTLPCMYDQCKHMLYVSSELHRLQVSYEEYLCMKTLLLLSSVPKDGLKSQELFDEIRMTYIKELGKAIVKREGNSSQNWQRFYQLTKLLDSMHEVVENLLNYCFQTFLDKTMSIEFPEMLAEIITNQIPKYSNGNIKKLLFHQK

O=C=Nc1ccccc1
inactive: [1]

O=C(CCN1CC1)OCC(CO)(COC(=O)CCN1CC1)COC(=O)CCN1CC1
inactive: [2] | [3]

O=C1C=CC(=O)C=C1
active: [4] 33.2 µM | [5] 33 µM | [6] 20 µM | [7] 32.9 µM | [8] 35.6 µM | [9] 28 µM | [10] 28.7 µM | [12] 27 µM | [13] 34.9 µM | [14] 10.9 µM and 20 µM | [15] 12.1 µM | [16] 4.88 µM | [17] 8.44 µM and 20 µM | [18] 9.42 µM and 24.7 µM | [19] 28.7 µM and 12.4 µM | [20] 23.6 µM
inactive: [3] | [4] | [5] | [6] | [7] | [8] | [9] | [10] | [11] | [12] | [13] | [15] | [16] | [20] | [1]

O=[N+]([O-])O
not listed: [2] | [3]
inactive: all other assays above

C[N+](=O)[O-]
inactive: [2]

CN(C)N
inactive: [2] | [3] | [1]

CNC(=O)Oc1cc(C)c(SC)c(C)c1
active: [9] 20 µM | [14] 12.9 µM | [15] 13.3 µM | [16] 10.1 µM | [18] 20 µM
inactive: all other assays above

Nc1ccc([N+](=O)[O-])cc1N
inactive: [3]

Cc1ccc(OP(=O)(Oc2ccc(C)cc2)Oc2ccc(C)cc2)cc1 (tested in a mixture with another compound)
active: [6] 20 µM | [9] 9.68 µM | [19] 5.39 µM | [20] 11.8 µM
inactive: all other assays above

CC1(C)[C@H](C(=O)O[C@H](C#N)c2cccc(Oc3ccccc3)c2)[C@@H]1C=C(Br)Br
inactive: [2] | [4] | [5] | [6] | [7] | [8] | [9] | [10] | [11] | [12] | [13] | [14] | [15] | [16] | [17] | [18] | [19] | [20]
active: [11] 5.23 µM | [14] 11.1 µM | [17] 8.23 µM | [18] 3.97 µM | [19] 0.298 µM

CN(N=O)c1ccccc1
inactive: [3]

CCOC(=O)COc1ccc(Cl)cc1Cl
inactive: [2] | [1]

CCOC(=O)N(C)N=O
inactive: [3]

CC(=O)C=Cc1ccccc1
inactive: [1]

COCC(=O)N(c1c(C)cccc1C)N1CCOC1=O
not listed: [1] | [2] | [3]
inactive: all other assays above

c1ccc(Nc2ccc3ccccc3c2)cc1
active: [4] 32.9 µM | [5] 20 µM | [6] 26 µM | [7] 31.9 µM | [8] 33 µM | [9] 30.2 µM | [10] 32.5 µM | [11] 31.3 µM | [12] 20 µM | [15] 20 µM | [17] 8.69 µM | [19] 15.8 µM
inactive: [2] | [13] | [14] | [16] | [18] | [20]
